We go through 39 compounds from PubChem BioAssay AID2530 (National Center for Advancing Translational Sciences (NCATS), 2010).

SMILES strings stand for the structures. Inconclusive results are not listed. A number with no mark means an inactive call. The source made the active and inactive calls. Calls follow the shape of the dose curve; as a rule, active = well fitted inhibition curve with a large enough effect; inconclusive = small, poorly fitted or top-dose-only effect; inactive = flat fitted curve, though single readings scatter.
Potency is read from the fitted curve at half-maximal effect.

This assay deals with Luciferin 4-monooxygenase (Photuris pensylvanica) (UniProt Q27757). The experiment in a line: Secondary Assay for Luciferase (Kinase-Glo TM) Inhibition Counterscreen.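 As to activity, negative = inhibition: 0% = DMSO only and -100% = 40 µM SIB 1757 full inhibition.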 Conditions: Kinase-Glo luciferase enzyme, luminescence; series mostly up to 58.1 µM; activity, negative = inhibition: at the top concentration. Summed up: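 Inhibition was fitted with the Hill equation after normalizing luminescence to DMSO (basal) and 40 uM SIB 1757 (full inhibition). Kinase-Glo luciferase ran for 8 min at room temperature in imidazole buffer pH 7.2 with KCl, MgCl2 and 10 uM ATP.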
Turning to `COc1cc(Cl)c(C)cc1NC(=O)COC(=O)c1cc[n+]([O-])cc1`, the “activity, negative = inhibition” value was -3.12%. The same measure, in the same setting: to `CC(=O)N(C1=C(Cl)C(=O)c2ccccc2C1=O)C1CCCCC1` belongs -12.8%; to `Cc1ccc(NS(=O)(=O)c2ccc3c(c2)CC(=O)N3C)cc1C`, 2.38%.

`Cc1ccnc(NC(=O)c2ccc3c(c2)OCO3)c1`: the Potency is 11.6 µM (active).

For `COc1ccc(S(=O)(=O)Nc2ccc(C)c(C)c2)cc1`, the “activity, negative = inhibition” value is -2.2%. Still for that read-out and setting: to `Cc1ccc(NS(=O)(=O)c2cccc(C(=O)O)c2)cc1C` belongs -3.53%.

Take `Cc1nc(N/N=C/c2ccccn2)sc1C`: the Potency is 5.8 µM (active). On the same count and under the same terms, to `O=C(Nc1ccc(N2CCOCC2)cc1)c1cn2ccccc2n1` belongs 6.51 µM (active); to `Cc1nc(-c2ccc(C(=O)Nc3ccccc3F)cc2)cs1`, 11.6 µM (active); to `Cn1c(-c2ccc(Br)o2)nc2ccccc21`, 10.3 µM (active). On to `O=C1c2ccccc2C(=O)N1c1nccs1`, for which the “activity, negative = inhibition” value was 1.91%. Regarding `O=C(/C=C/Nc1ccccc1Br)c1ccccn1`, the Potency was 13 µM (active). With `CC(=O)N1CCc2cc(S(=O)(=O)Nc3ccc(C)c(C)c3)ccc21`, the “activity, negative = inhibition” value is -18.9%. Same read-out and setting: to `Cc1ccc(-c2nc3cnccn3c2Nc2ccc(C(C)C)cc2)o1` belongs 1.88%; to `O=C1c2ccccc2C(=O)N1Cc1cccnc1`, -0.656%. Consider `O=CN/C=C/c1cc(O)ccc1O`, for which the “activity, negative = inhibition” value is -4.82%. On the same count and under the same terms, to `Oc1ccc(O)c2c1C1c3ccccc3C2c2ccccc21` belongs 1.66%. The same measure, in the same setting: to `Cc1ccc(NS(=O)(=O)c2ccc(Cl)cc2)cc1C` belongs -0.974%. On to `Fc1ccc(-c2nc3n(n2)Cc2ccccc2-3)cc1`, for which the Potency was 7.3 µM (active).

In the case of `c1c2c(cc3sc(N4CCCCC4)nc13)OCO2`, the Potency was 10.3 µM (active). Turning to `O=C1c2ccccc2C(=O)N1c1ccccc1O`, the “activity, negative = inhibition” value is -2.87%. Still for that read-out and setting: to `CCNc1cccc(S(=O)(=O)N2CCN(S(=O)(=O)c3ccc4c(c3)OCCO4)CC2)c1` belongs 0.695%; to `Cn1c2cc(S(C)=O)sc2c2cnn(Cc3cccc(O)c3)c(=O)c21` (centres undefined), 1.28%.

`Cc1ccc(NS(=O)(=O)c2ccc3c(c2)N(C)CCO3)cc1C`: the “activity, negative = inhibition” value is 0.646%.

For the compound `O=C1c2ccccc2C(=O)N1c1cccc(=O)[nH]1`, the “activity, negative = inhibition” value was -2.84%. Still for that read-out and setting: to `CC(=O)Nc1ccc(S(=O)(=O)Nc2ccc(C)c(C)c2)cc1` belongs 1.73%; to `O=C1CCc2cc(S(=O)(=O)Nc3ccccc3F)ccc2N1`, 3.13%. Turning to `Nc1cc(S(=O)(=O)N2CCN(S(=O)(=O)c3ccc4c(c3)OCCO4)CC2)ccn1`, the “activity, negative = inhibition” value is -17.1%. Same read-out and setting: to `COc1ccc2[nH]c3c4c(ccc3c2c1)C(=O)C=CC4=O` belongs -10.9%; to `Cc1ccc(NS(=O)(=O)c2cccc(F)c2)cc1C`, -0.467%.

As to `CN(C)c1ccc(N=Nc2nc3ccccc3n2C)cc1`, the Potency is 9.19 µM (active). As for `Cc1ccc(NS(=O)(=O)c2ccc(-c3ccccc3)cc2)cc1C`, the “activity, negative = inhibition” value was 3.13%. Consider `Cc1c(C(=O)NC(=S)Nc2ccc(NC(=O)c3cccs3)cc2)oc2ccccc12`, for which the “activity, negative = inhibition” value was -3.45%.

Consider `Cc1ccc(NS(=O)(=O)c2cc3c(cc2-c2ccco2)NC(=O)CO3)cc1C`, for which the “activity, negative = inhibition” value is 3.64%. Regarding `O=C1c2ccccc2C(=O)N1c1cc(=O)c2ccccc2[nH]1`, the “activity, negative = inhibition” value was 1.52%. Consider `CN1CCc2cccc3c2C1Cc1ccc(O)c(O)c1-3` (centres undefined), for which the “activity, negative = inhibition” value is 1.25%.

Turning to `Cc1cc(C)c2c(=O)n(CC(=O)Nc3cccc(Cl)c3C)sc2n1`, the “activity, negative = inhibition” value was -15.8%. Same read-out and setting: to `COc1ccc(NS(=O)(=O)c2ccc3c(c2)CCC(=O)N3)cc1` belongs 1.39%; to `COc1ccc(N2C(=O)c3ccccc3C2=O)cc1`, -5.5%.
